In the library only some 21% were active in any assay of this set; here they are far more common.
Cycloheximide cs – counter-screen hit for Shiga toxin inhibitors, cycloheximide; cell reporter, cycloheximide protein synthesis inhibition counterscreen; max response, %; hit rate 12% among 300,000; in the data active = max response mostly above about 13%, no sharp cut-off; inactive = mostly below about 14%; note: read at 38.3 µM for the half of the compounds with a filed dose; 0% is about no effect
Pf growth 48h – P. falciparum growth inhibition at 48 hours (one generation); P. falciparum luciferase growth in erythrocytes, 48 h; hit rate 5.9% among 310,000; Potency, µM (titrated, usually from 28.7 µM), without a hit: at the top dose activity change, negative = inhibition, hits mostly inhibitors; AID 504832; note: potency is the fitted concentration of half-maximal effect; % is set by controls: 0 for no effect and ±100 for the full control effect
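Compounds are pin-transferred into medium, infected erythrocytes (2% hematocrit, 0.1% parasitemia final) are added, and plates sit one parasite generation at 37 C in 5% CO2. Detection reagent is then added and luminescence measured.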
Pf growth 96h – P. falciparum growth inhibition at 96 hour, primary screen for plastid delayed-death inhibitors; P. falciparum luciferase reporter growth, 96 h; Potency, µM (top dose mostly 28.7 µM), for the others: at the top dose activity change, negative = inhibition, actives largely listed as inhibitors; hit rate 6.9% among 320,000; note: potency is the fitted concentration of half-maximal effect; % is set by controls: 0 for no effect and ±100 for the full control effect
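Readout is luminescence from an integrated firefly luciferase in P. falciparum. Red cells, 2% hematocrit and 0.05% parasitemia final, were cultured with compound through two parasite generations (96 hours) at 37 C, 5% CO2.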
Shiga toxin inh – inhibitors of Shiga toxin in Vero cells; Vero cells, Shiga toxin protein synthesis inhibition reporter; inhibition, % at 38.7 µM; hit rate 9.2% among 290,000; AID 2315; in the data active = inhibition mostly above about 28%, no sharp cut-off; inactive = mostly below about 43%; note: 0% is about no effect
* marks the source's active call; other numbers are inactive results; i = inactive; ? = inconclusive; . = not tested or not shown; [ ] = another dose, or the depositor's remark. Unless noted, calls come from the whole dose curve; as a rule, active = well fitted inhibition curve with a large enough effect; inconclusive = small, poorly fitted or top-dose-only effect, or another doubt; inactive = no such curve, though single readings can be large or run the other way.

SMILES | Cycloheximide cs | Pf growth 48h | Pf growth 96h | Shiga toxin inh
CCOC(=O)[C@H]1[C@H]2COc3ccc(C)cc3[C@@H]2N2C(=O)CN(Cc3ccco3)C(=O)[C@@]12C | . | ? | 0.7% | .
CCOc1ccccc1NC(=O)n1ncc2c(C)cccc21 | 4.5 | 19.2% | 2.5% | 11.1
CCCCS(=O)Cc1ccccc1 (configuration not stated) | -4.2 | 1.1% | -22.5% | -3.6
Cc1[nH]c2c(C)cccc2c(=O)c1CN1CCCCCC1 | -4.7 | -16.9% | ? | -0.3
CCN(CC)c1ccc(NC(=O)CN2CCN(S(=O)(=O)c3cc(Cl)ccc3OC)CC2)cc1 | 6.0 | 10.4µM* | . | 6.4
Cc1ccc(S(=O)(=O)Nc2ncnc3ccccc23)cc1 | 15.6 | 25.6% | 35.0% | 26.8
CC(NC(=O)OCc1ccccc1)C(=O)OCN1C(=O)c2ccccc2C1=O (configuration not stated) | -2.0 | 13.3% | 11.7µM* | -11.2
COc1ccc(CCNCC(=O)Nc2ccccc2C(F)(F)F)cc1 | -2.5 | 13.1µM* | -27.8% | -1.4
CC(=O)Nc1ccc(C(=O)OCC(=O)c2ccc(F)cc2)cc1 | 25.1* | 103.7% | -7.9% | 33.6*
CCCCCc1cc(=O)oc2c(C(CCN(CC)CC)c3cc(OC)c(OC)c(OC)c3)c(OC)cc(OC)c12 (configuration not stated) | -4.0 | 13.1µM* | 3.7µM* | 8.5
CCNc1nc(NCC)n2c(SCC(=O)c3ccccc3Cl)nnc2n1 | -1.1 | -24.6% | -20.4% | -3.6
Cc1ccc2c(=O)cc(C(=O)NCc3ccccc3)oc2c1C | -1.1 | 14.6% | 24.7% | -6.4
COc1ccccc1C(=O)NCCC(=O)N1CCN(C(C)=O)CC1 | . | -2.1% | 57.5% | .
Cc1ccc(Cl)cc1NC(=O)c1ccccc1OCC(=O)Nc1ccc(Cl)cc1 | -0.9 | ? | 9.28µM* | -6.9
C[C@@]12C(=O)Nc3ccc(Cl)cc3C(=O)N1[C@H]1c3ccccc3OC[C@@H]1[C@@H]2c1ccccc1 | . | 13.1µM* | 10.4µM* | .
COC(=O)c1ccc(COc2ccc(NC(C)=O)cc2)o1 | -1.2 | 87.0% | 67.1% | 15.8
O=C(CCSCCc1ccccn1)Nc1ccc(Cl)cn1 | 5.3 | 8.7% | . | -11.2
CNc1ccccc1C(=O)OCC(=O)c1ccc(F)cc1 | 80.1* | 159.2% | 76.6% | 121.6*
CC(C)c1nnc(NC(=O)CCC(=O)N2CCC(Cc3ccccc3)CC2)s1 | -8.2 | -3.2% | ? | 8.9
CCc1ccc(Cn2nnc(C(=O)Nc3ccc(OC)cc3OC)c2N)cc1 | -1.7 | . | 7.38µM* | 18.5
CN(C)c1ccc(Nc2nc(N)c3ccccc3n2)cc1 | -0.9 | ? | 8.28µM* | .
CC(=O)N1CCN(C2=NC(=O)/C(=C\c3cccs3)S2)CC1 | 5.2 | -22.8% | -15.7% | -7.0
O=C(CS(=O)(=O)Cc1ccccc1)NCCc1ccc(F)cc1 | -0.4 | 8.4% | -19.8% | -6.1
O=C(Nc1ccc(S(=O)(=O)N2CCCCC2)cc1)C1CC(=O)N(c2ccc(Cl)cc2)C1 (configuration not stated) | -3.7 | ? | 9.4% | -6.0
CCOC(=O)c1c(C)[nH]c(C)c1S(=O)(=O)NC(C)Cc1ccco1 (configuration not stated) | -2.6 | -2.3% | ? | -5.0
SMILES | Cycloheximide cs | Pf growth 48h | Pf growth 96h | Shiga toxin inh
O=C(NCCN1CCOCC1)c1ccccc1Cl | -1.9 | -7.0% | ? | 1.5
CS(=O)(=O)N1CCc2cc(C(=O)OCC(=O)c3ccccc3)ccc21 | 23.1* | . | -18.7% | 48.6
Cc1ccc(C(=O)NCC(=O)OCC(=O)Nc2ccc(Cl)cn2)cc1 | . | -10.4% | -9.7% | .
CC(=O)Nc1ccc(NC(=O)Nc2ccc(C)c(C)c2)cc1 | 1.7 | 16.7% | 44.4% | 21.8
O=C(CSc1nnc(-c2cccnc2)s1)Nc1ccccc1 | -4.4 | 19.4% | 1.1% | -5.2
Cc1[nH]n(C(N)=S)c(=O)c1N=Nc1cccc([N+](=O)[O-])c1C | 56.9* | ? | 7.2% | 51.2*
Cc1ccc(CN2CCc3c(OCC(=O)Nc4cc(C)ccc4C)cccc3C2=O)cc1 | 1.8 | ? | 5.86µM* | 1.7
COC(=O)C(C)N1C(=O)S/C(=C\c2ccc(-c3ccc(C(=O)O)cc3C)o2)C1=O (configuration not stated) | 43.6* | 31.0% | 5.1% | 88.9*
CN(C)/C=C/C(=O)c1ccccc1OCc1cnc(Cl)s1 | 8.9 | -7.4% | 11.4% | 15.1
CCS(=O)(=O)c1nc(S(=O)(=O)c2ccc(C)cc2)c(N2CC(C)OC(C)C2)s1 (configuration not stated) | -2.8 | -17.8% | 14.7µM* | -1.2
Cc1ccccc1OCC(O)CN1CCN(CC(O)COc2ccccc2C)C(C)C1 (configuration not stated) | -2.9 | 9.28µM* | ? | -2.4
CCOC(=O)c1ccccc1-c1csc(N)n1 | -3.1 | 13.5% | 22.3% | -12.5

High-throughput results from PubChem BioAssay.
